The test system of assay [1] is RAW-Dual. Nature of the assay: NF-kB SEAP reporter activity, fold change vs agonist alone; cytotoxicity flag (confluency mask): not cytotoxic; higher = enhanced NF-kB activity. The method in brief:
(§1)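 RAW-Dual macrophages were seeded in DMEM at 50,000 cells/well in 384-well plates, given 50 nL of library stock by pin tool, and given a PRR agonist 1 h later. Plates were held at 37 °C, 5% CO2 for 20 hours, after which supernatant was read for IRF by QuantiLuc luminescence and for NF-κB by QuantiBlue absorbance at 620 nm. Reporter activity is expressed as fold change over wells that received agonist alone. A well was called cytotoxic when IncuCyte confluency fell below 70% of agonist controls in both mask sets.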

Assay [2] concerns RAW-Dual. Nature of the assay: NF-kB SEAP reporter activity, fold change vs agonist alone; higher = enhanced NF-kB activity. The method in brief: as §1
Assay [3] concerns RAW-Dual. Description: NF-kB SEAP reporter activity, fold change vs agonist alone; cytotoxicity flag (confluency mask): cytotoxic (confluency <70% of control); higher = enhanced NF-kB activity. The method in brief:
as §1

Where [4] appears, read: agonist: ODN 1826 (TLR9) 0.5 ug/mL.
[5] abbreviates: agonist: Pam2CSK4 (TLR2/6) 0.1 ug/mL.
The mark [6] stands for this setting: agonist: Pam3CSK4 (TLR2/1) 0.1 ug/mL.
Setting [7] is: library stock concentration (final ~1000-fold dilution): 10 mM, cytotoxicity flag (confluency mask): not cytotoxic, agonist: Imiquimod (TLR7) […].
[8] abbreviates: library stock concentration (final ~1000-fold dilution): 10 mM, cytotoxicity flag (confluency mask): not cytotoxic, agonist: MPLA (TLR4) […].

The values that follow come from the supplement of paper PMC10037445.

Where “and” joins values, the source holds several entries; their conditions need not be identical. Equal entries are not always repeated. Whole data set: some 2,900 compounds, median “NF-kB SEAP reporter activity, fold change vs agonist alone” near 0.99, cut for the highest 2% near 2.6. This is one part of a sample in which the highest values are shown more often than they occur.

On to `Cn1cc(-c2ccc3ncc(Cc4ccc5ncccc5c4)n3n2)cn1` (library stock concentration (final ~1000-fold dilution): 10 mM), for which the “NF-kB SEAP reporter activity” value was 1.88 in assay [1] (agonist: LPS (TLR4) 0.1 ug/mL), 1.35 in assay [1] (setting [4]), 1.31 in assay [1] (setting [5]) and 1.47 in assay [1] (setting [6]).
On to `Cn1cc(-c2ccc3ncc(Cc4ccc5ncccc5c4)n3n2)cn1`, for which the entries for the “NF-kB SEAP reporter activity” value in assay [2] (setting [7]) and in assay [2] (setting [8]) were 1.37 and 1.23, respectively.
The matching figures for `COc1cc2ncc(-c3ccccc3)nc2cc1OC`: 1.16 and 1.39.
Regarding `COc1cc(OC)cc(N(CCNC(C)C)c2ccc3ncc(-c4cnn(C)c4)nc3c2)c1` (library stock concentration (final ~1000-fold dilution): 10 mM), the “NF-kB SEAP reporter activity” value in assay [3] (agonist: LPS (TLR4) 0.1 ug/mL) amounted to 3.64; in assay [3] (setting [4]), 0.427; in assay [3] (setting [5]) it was 1.06; in assay [3] (setting [6]) it was 1.57.
`COc1cc2ncc(-c3ccccc3)nc2cc1OC` (library stock concentration (final ~1000-fold dilution): 10 mM): the “NF-kB SEAP reporter activity” value in assay [1] (agonist: LPS (TLR4) 0.1 ug/mL) amounted to 1.78; in assay [1] (setting [4]), 1.28; in assay [1] (setting [5]) it was 0.915; in assay [1] (setting [6]), 0.864.
Turning to `COc1cc(OC)cc(N(CCNC(C)C)c2ccc3ncc(-c4cnn(C)c4)nc3c2)c1`, the “NF-kB SEAP reporter activity” value in assay [2] (library stock concentration (final ~1000-fold dilution): 10 mM, cytotoxicity flag (confluency mask): cytotoxic (confluency <70% of control), agonist: Imiquimod (TLR7) […]) turned out to be 1.76; in assay [2] (library stock concentration (final ~1000-fold dilution): 10 mM, cytotoxicity flag (confluency mask): cytotoxic (confluency <70% of control), agonist: MPLA (TLR4) […]), 2.21.
With `Br.COc1ccc2c3c1OC1CC(O)C=CC31CCN(C)C2` (configuration not stated), the “NF-kB SEAP reporter activity” value in assay [2] (library stock concentration (final ~1000-fold dilution): 10 mM water, cytotoxicity flag (confluency mask): not cytotoxic, agonist: Imiquimod (TLR7) […]) worked out at 0.936; in assay [2] (library stock concentration (final ~1000-fold dilution): 10 mM water, cytotoxicity flag (confluency mask): not cytotoxic, agonist: MPLA (TLR4) […]), 0.997.
Regarding `Br.COc1ccc2c3c1OC1CC(O)C=CC31CCN(C)C2` (configuration not stated) (library stock concentration (final ~1000-fold dilution): 10 mM water), the “NF-kB SEAP reporter activity” value in assay [1] (agonist: LPS (TLR4) 0.1 ug/mL) came to 1.12; in assay [1] (setting [4]), 1.02; in assay [1] (setting [5]), 1.12; in assay [1] (setting [6]), 1.16.
For `CC(C)C(C(=O)O)N1C(=O)/C(=C/c2ccc(Br)cc2)SC1=S` (configuration not stated) (library stock concentration (final ~1000-fold dilution): 10 mM), the “NF-kB SEAP reporter activity” value came to 1.12 in assay [1] (agonist: LPS (TLR4) 0.1 ug/mL), 0.953 in assay [1] (setting [4]), 0.947 in assay [1] (setting [5]) and 1.05 in assay [1] (setting [6]).
On to `CC(C)C(C(=O)O)N1C(=O)/C(=C/c2ccc(Br)cc2)SC1=S` (configuration not stated), for which the “NF-kB SEAP reporter activity” value came out at 0.992 in assay [2] (setting [7]) and 1.01 in assay [2] (setting [8]).
For `CC1(C)C(C(=O)O)N2C(=O)CC2S1(=O)=O` (configuration not stated) (library stock concentration (final ~1000-fold dilution): 10 mM), the “NF-kB SEAP reporter activity” value is 1.04 and 0.881 in assay [1] (agonist: LPS (TLR4) 0.1 ug/mL); 1.01 and 1.03 in assay [1] (setting [4]); 0.96 and 1.14 in assay [1] (setting [5]); 1.05 and 1.19 in assay [1] (setting [6]).
As to `Cl.O=c1[nH]ccc2c(S(=O)(=O)N3CCCNCC3)cccc12`, the “NF-kB SEAP reporter activity” value worked out at 1 in assay [2] (setting [7]) and 0.986 in assay [2] (setting [8]).
With `Cl.O=c1[nH]ccc2c(S(=O)(=O)N3CCCNCC3)cccc12` (library stock concentration (final ~1000-fold dilution): 10 mM), the “NF-kB SEAP reporter activity” value in assay [1] (agonist: LPS (TLR4) 0.1 ug/mL) came to 1.22; in assay [1] (setting [4]), 0.968; in assay [1] (setting [5]) it was 1.05; in assay [1] (setting [6]), 1.23.
The matching figures for `CCN(CC)Cc1ccc2cc(COC(=O)Nc3ccc(C(=O)NO)cc3)ccc2c1.Cl.O` (library stock concentration (final ~1000-fold dilution): 10 mM): 7.02, 0.922, 1.87 and 1.04.
For the compound `COc1ccc(Cn2ccc3ccc(C(=O)NO)cc32)cc1`, the “NF-kB SEAP reporter activity” value came out at 0.789 in assay [2] (setting [7]) and 0.903 in assay [2] (setting [8]).
Regarding `COc1ccc(Cn2ccc3ccc(C(=O)NO)cc32)cc1` (library stock concentration (final ~1000-fold dilution): 10 mM), the “NF-kB SEAP reporter activity” value worked out at 0.996 in assay [1] (agonist: LPS (TLR4) 0.1 ug/mL), 0.62 in assay [1] (setting [4]), 0.788 in assay [1] (setting [5]) and 0.588 in assay [1] (setting [6]).
Take `CCN(CC)Cc1ccc2cc(COC(=O)Nc3ccc(C(=O)NO)cc3)ccc2c1.Cl.O`: the “NF-kB SEAP reporter activity” value was 0.805 in assay [2] (setting [7]) and 1.17 in assay [2] (setting [8]).
